In PubChem BioAssay AID485364 (National Center for Advancing Translational Sciences (NCATS), 2010):
Out of some 360,000 compounds screened, about 11,000 (3.1%) were called active. Entries that show only a call come without a potency. Inconclusive results (about 4%) are left out. Calls come from the whole dose curve; as a rule, active = well fitted inhibition curve with a large enough effect; inconclusive = small, poorly fitted or top-dose-only effect; inactive = no such curve, though single readings can be large or run the other way. Only a selection was taken, and actives are over-represented in it overall.

The compounds below were run against Schistosoma mansoni thioredoxin glutathione reductase (TGR) (UniProt Q962Y6) (assay: qHTS Assay for the Inhibitors of Schistosoma Mansoni Peroxiredoxins). Settings: purified TGR, DTNB reduction, TNB absorbance 405 nm; series mostly up to 114 µM.
Method in brief: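 TGR 20 nM + NADPH 100 uM (dispensed conc.), cpd preinc 15 min RT; start with NADPH (500 uM addition) then DTNB (15 mM addition). Kinetic TNB absorbance, 405 nm filter. Four-parameter Hill fit across titration.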
Note: nearly all actives have a fitted effect of over 60% in size.
Potency is the fitted concentration of half-maximal effect.

| SMILES | Potency |
| --- | --- |
| Cc1ccc(C2CC(c3cccc(C)c3)n3nc(N)nc3N2)cc1 (stereo unspecified) | inactive |
| CC(=O)c1ccc(N2CCN(C3C(=O)c4ccccc4N3C(C)=O)CC2)cc1 (stereo unspecified) | inactive |
| Cc1cc(C)c2oc(C(=O)Nc3c(C(=O)Nc4ccccc4)oc4ccccc34)cc(=O)c2c1 | inactive |
| O=C(NC(=S)Nc1cc(C(F)(F)F)ccc1N1CCOCC1)c1ccc(-c2cccc(Cl)c2)o1 | inactive |
| COc1cccc(N=C2SC(C(=O)Nc3cccc(Cl)c3)CC(=O)N2C)c1 (stereo unspecified) | inactive |
| COc1ccc(N2CCN(C(=O)CSCc3nc(-c4ccccc4Cl)oc3C)CC2)cc1 | inactive |
| CC(=O)c1c(C)n(S(=O)(=O)c2ccc(Cl)cc2)c2ccc(NS(=O)(=O)c3ccc(Cl)cc3)cc12 | inactive |
| COc1cc(NC(=O)Nc2ccc(C)cc2)cc([N+](=O)[O-])c1 | inactive |
| O=C(O)CCC(=O)N(Cc1ccco1)c1nc(-c2ccccc2)cs1 | 44.7 µM (active) |
| CCOc1ccc(NC(=O)C(=O)NCCc2csc3nc(-c4ccccc4F)nn23)cc1 | inactive |
| CCOc1ccc(N(CC)S(=O)(=O)N2CCCC(C(=O)NCc3ccc(SC)cc3)C2)cc1 (stereo unspecified) | inactive |
| COc1cccc(-c2n[nH]c3c2C(c2cccc(O)c2)N(C)C3=O)c1 (stereo unspecified) | inactive |
| Cc1nccn1CCCNC(=O)CC1C(=O)NCCN1Cc1ccc(Cl)c(F)c1 (stereo unspecified) | inactive |
| Cc1ccc(Cl)cc1NC(=O)C(C)n1nnc2sc(-c3ccccc3)cc2c1=O (stereo unspecified) | inactive |
| COC(=O)C1=C(C)NC(=O)/C1=C/c1ccc(CNS(=O)(=O)c2ccc(C)cc2)o1 | 22.4 µM (active) |
| Cc1cccc(NC(=O)CSc2ncc(-c3ccccc3)[nH]2)c1C | inactive |
| Cc1ccc(-c2nnc(Nc3ccc(OCC(N)=O)cc3)c3ccccc23)cc1S(=O)(=O)NCC1CCCO1 (stereo unspecified) | inactive |
| COc1ccccc1N1CCN(CCCNC(=O)c2cnn(-c3ccccc3Cl)c2C2CCN(C(=O)OC(C)(C)C)CC2)CC1 | inactive |
| O=C(c1ccco1)N1CCN(C(=S)Nc2cc(F)cc(F)c2)CC1 | inactive |
| CCOCCCNC(=O)c1c(NC(=O)Cc2coc3ccc(C)cc23)sc2c1CCC2 | inactive |
| Cc1ccc(CNC(=O)CSc2c(C)cnc3c2c(=O)n(C)c(=O)n3C)cc1 | inactive |
| Cc1cccc(NC(=O)/C(=C\c2ccco2)NC(=O)c2ccccc2)c1 | 20 µM (active) |

| SMILES | Potency |
| --- | --- |
| COc1ccc(CNc2nc(-c3ccccc3)nn2C(=O)c2ccccc2OC)cc1 | inactive |
| Cc1ccc2nc(COc3ccc(NC(=O)COc4ccccc4F)cc3)cc(=O)n2c1 | inactive |
| CC(C)(C)c1ccc(/C=C/C(=O)NC2CCS(=O)(=O)C2)cc1 (stereo unspecified) | inactive |
| Cc1c(Cl)cccc1NC(=O)NCc1ccc(C)n1C | 35.5 µM (active) |
| CC(=O)c1cc(-c2ccccc2)n(CC(=O)NC2CCCCC2)c1C | inactive |
| Fc1ccccc1/C=C1\CCCC2=C1Nc1ncnn1C2c1ccccc1F (stereo unspecified) | 1.26 µM (active) |
| COc1ccc(-c2nn3c(-c4ccc(OC)cc4)nnc3c3ccccc23)cc1 | inactive |
| COc1cccc(C(=O)N(Cc2cccc(Cl)c2)Cc2ccco2)c1 | inactive |
| CC1CC(C)CN(C(=O)CSc2ccsc2[N+](=O)[O-])C1 (stereo unspecified) | inactive |
| O=C(Nc1ccc2oc(-c3ccc(O)c(Br)c3)nc2c1)c1cc2ccccc2o1 | inactive |
| O=C(NC1CCCCCC1)c1cccnc1Sc1ccc(Cl)cc1 | inactive |
| COc1cccc(OCCn2c(-c3ccc(Br)cc3)nc3ccccc3c2=O)c1 | inactive |
| COc1ccc(OCCCn2c(C3CC(=O)N(c4ccc(F)cc4)C3)nc3ccccc32)cc1 (stereo unspecified) | inactive |
| COc1ccccc1NC(=O)C1=C(C)Nc2nc(SCC(=O)c3ccc(C)cc3)nn2C1c1ccccc1C (stereo unspecified) | inactive |
| CC(=O)N1c2ccccc2CC1C(=O)N1CCN(c2ccc(F)cc2)CC1 (stereo unspecified) | inactive |
| COc1ccccc1CNC(=O)CCCN1C(=O)NC2(CCCC2)C1=O | inactive |
| CN(c1ccccc1)S(=O)(=O)c1ccc(Cl)c(C(=O)OCC(N)=O)c1 | inactive |
| Cc1ccccc1C(=O)Nc1nnc(S(=O)(=O)N(C)c2ccc(Cl)cc2)s1 | inactive |
| COc1ccc(C2CC(c3ccc(C)cc3)Nc3ncnn32)cc1 (stereo unspecified) | inactive |
| CCCCNC(=O)CSc1nc2cc3c(cc2c(=O)n1CCCCCC(=O)NCc1ccc2c(c1)OCO2)OCO3 | inactive |
| CCOC(=O)c1c(NC(=O)CCl)sc(C(=O)N(CC)CC)c1C | 35.5 µM (active) |
| O=C1c2ccccc2-c2ncnc3c(N4CCOCC4)cc(N4CCOCC4)c1c23 | inactive |

| SMILES | Potency |
| --- | --- |
| COc1ccccc1CNC(=O)c1ccc(CS(=O)c2ccccc2Cl)o1 (stereo unspecified) | inactive |
| CN(c1ccccc1)S(=O)(=O)c1ccc(Cl)c(C(=O)OCC(=O)NCc2ccco2)c1 | 22.4 µM (active) |
| O=C(Nc1ccc(Cl)cc1)C1c2cccc[n+]2CC(=O)N1Cc1ccc2c(c1)OCO2 (stereo unspecified) | 20 µM (active) |
| Cc1ccc(N(Cc2cc3ccccc3[nH]c2=O)C(=O)c2cccs2)cc1 | inactive |
| O=C(NCc1ccco1)c1cc2sccc2n1Cc1ccc(F)cc1 | inactive |
| O=C1C(Cl)=C(N2CCOCC2)C(=O)N1c1ccccc1 | inactive |
| COc1ccc([N+](=O)[O-])cc1NC(=O)COC(=O)/C=C/c1ccco1 | inactive |
| COc1ccc(C(=O)NN2C(=O)C3C(c4ccccc4)C=CC(c4ccccc4)C3C2=O)cc1 (stereo unspecified) | inactive |
| Cn1c(=O)c([N+](=O)[O-])c(Oc2ccccc2)c2ccccc21 | 2.82 µM (active) |
| COc1ccccc1C(=O)NCCC(=O)NN1C(=O)NC2(CCCCC2)C1=O | inactive |
| Cc1ccc(-c2nn(-c3ccccc3)cc2/C=C2\SC(=S)N(CCCCCC(=O)O)C2=O)o1 | 12.6 µM (active) |
| O=C(CSc1nc2cc3c(cc2c(=O)n1CCC1=CCCCC1)OCO3)NCc1ccco1 | inactive |
| CCOCCc1nn2c(=O)cc(COC(=O)CNC(=O)c3ccc(C(C)(C)C)cc3)nc2s1 | inactive |
| Cc1cc(C)c2c(NC(=O)C3CC3)nn(C)c2n1 | inactive |
| CC(=O)c1nn(-c2ccc(OC(F)(F)F)cc2)nc1Nc1ccccc1 | inactive |
| CC(C)OCCCNC(=O)c1ccc(C2SCC(=O)N2Cc2ccco2)cc1 (stereo unspecified) | 25.1 µM (active) |
| CCC(=O)N1c2ccccc2CC1C(=O)N1CCN(c2ccccc2)CC1 (stereo unspecified) | inactive |
| Cc1ccc(NC(=O)c2cc(-c3ccc(C)o3)nc3ccccc23)nc1 | 11.2 µM (active) |
| CCC(CC)NC(=O)/C=C/c1cccc([N+](=O)[O-])c1 | inactive |
| Cc1ccc(S(=O)(=O)NCCC(=O)Nc2ccc(C)c(Cl)c2)cc1C | inactive |
| COc1cccc(NC(=O)CSC2=Nc3ccccc3C3=NC(CC(=O)NC4CCCCC4)C(=O)N23)c1 (stereo unspecified) | inactive |
| CCOC(=O)c1ccc(CN(Cc2ccccc2)S(=O)(=O)c2ccc(Cl)cc2)cc1 | inactive |
